PubChem BioAssay AID651871 (Sanford-Burnham Center for Chemical Genomics, 2012)
Several values for one entry are separate records, joined by “and”; a condition that tells them apart may be missing. Equal entries are not always repeated.

system: HL-1; test: protection of cardiomyocytes from stress damage, SAR follow-up, cell-based, panel, H9c2 and HL-1, ATP luminescence, set 2 (AID 651871); details: H9c2/HL-1 cardiomyocytes, 2-deoxyglucose stress, with 2-deoxyglucose, run 11, at 79 µM (top of the series);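 further: cells exposed to stressor for 2 h before ATP readout; reference of the scale not given here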

SMILES | activity (protection/inhibition)
COc1ccc2nc(-c3cc(OC)c(OC)c(OC)c3)cc(C(=O)NCC(=O)Nc3ccc(C(C)=O)cc3)c2c1 | 89%
CCOC(=O)c1cccc(NC(=O)CNC(=O)c2cc(-c3cc(OC)c(OC)c(OC)c3)nc3ccccc23)c1 | 66.5%
COc1ccc2c(c1OC)C(=O)N1c3ccccc3C(=O)N(Cc3cccc(Cl)c3Cl)C21 (stereo not drawn) | 42.6% and -9.56%
